Laboratory results taken from PubChem BioAssay (NCI).
Compounds without any hit were thinned out: in the full panel of roughly 83,000, 20% have a hit.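 Note: values are percent growth. 100 is the growth of untreated cells, values between 100 and 0 indicate rising inhibition; between -100 and 0 indicates cell death.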 A number with no mark means an inactive call. Calls of active or inactive are those of the source. The calls were made as follows: active = growth percent below 10; inactive = the rest.

Test system: SF-539 CNS
Experiment: NCI-60 one-dose screen, 48 h (100 = growth as untreated, 0 = no growth, -100 = all killed)
Conditions: 10 µM unless noted

Row | Structure (SMILES) | growth
1 | N#Cc1c(-c2ccc(Cl)cc2)nc(SCc2ccc(F)cc2)nc1N1CCNCC1 | 75.9%
2 | Clc1ccc(-c2cn3cc(Cc4ccc(Cl)c(Cl)c4)sc3n2)cc1 | 83.8%
3 | COc1ccc(/C=N/NC(=O)c2[nH]c3ccc(Br)cc3c2-c2ccccc2)o1 | -17.4% (active)
4 | O=C(Nc1nc2ccc(O)cc2s1)c1cccc(C(F)(F)F)c1 | 72.5%

Test system: UACC-257 melanoma
Experiment: as above
Conditions: 10 µM unless noted

Row | Structure (SMILES) | growth
5 | Cc1ccc2c(n1)C(=O)C(Cl)=C(Nc1cccc(C(C)C)c1)C2=O | 1.85% (active)
6 | Cn1cc(-c2cc(N)n3nc(-c4cn(C)c5ccc(F)cc45)cc3n2)c2cc(F)ccc21 | 101%
7 | Cn1c(SCC(=O)c2cccs2)nc2ccccc2c1=O | 93.4%
8 | CCCC(=O)NC(c1ccc(N(CC)CC)cc1)c1cc(C)c2cccnc2c1O (stereo not drawn) | 24.9%
9 | COC(=O)C1CCCN(S(=O)(=O)/N=C2\NC(=O)NC2=C(Cl)Cl)C1 (stereo not drawn) | 106%
10 | O=C(N/N=C/c1ccc([N+](=O)[O-])s1)c1[nH]c2ccc(Br)cc2c1-c1ccccc1 | 58%
11 | C=C1CC[C@H]2[C@@](C)(CCC3OC(c4ccc(OCc5cn(C6CC(OC(C)=O)C(OC(C)=O)C(COC(C)=O)O6)nn5)cc4)OC[C@]32C)[C@@H]1/C=C/C1=CCOC1=O (stereo partly drawn) | 61.6%
12 | COc1ccc([C@@H]2c3[nH]c4ccccc4c3CC3C(=O)N(C4CCN(Cc5c(F)cccc5F)CC4)CC(=O)N32)c(OC)c1 (stereo partly drawn) | 77.4% [5.26 µM]
13 | O=C(N/N=C/c1ccc(Br)s1)c1[nH]c2ccc(Br)cc2c1-c1ccccc1 | 57.2%
14 | O=C1c2c(c3c4cccnc4[nH]c3c3ccc4ccccc4c23)C(=O)N1CCO | 92.7%
15 | Nc1c(C(=O)Nc2ccc(C(F)(F)F)cc2)sc2nc(-c3cnccn3)cc(-c3cccs3)c12 | 95.8%
16 | CSc1ccc2c(c1)N(C(=O)/C(C#N)=C/c1c[nH]c3ccccc13)c1ccccc1S2 | 57%
17 | Cc1cc(C(=O)Nc2sc3c(c2C(N)=O)CCC(=O)C3)ccc1OCCN1CCCCC1 | 107%
18 | CN(C)c1ccc(/C=c2\sc3nc4ccccc4n3c2=O)cc1 | 117%
19 | CN(C)c1ccc(/C=C2\Cc3c(F)ccc(Br)c3C2=O)cc1 | 91.3%
20 | CN1CCN(Cc2ccc(NC(=O)c3cncc(C#Cc4cnc5ccc(N6CCSCC6)nn45)c3)cc2C(F)(F)F)CC1 | 31.1%
21 | COc1cc(/C=C/C(=O)c2ccc(C)cc2)ccc1Oc1nc(NCCO)nc(N2CCOCC2)n1 | 101%
22 | O=C(CSc1nnc(-c2ccc3nc(-c4ccc(Cl)cc4)[nH]c3c2)o1)Nc1ccc(C(=O)/C=C/c2ccc(Cl)cc2)cc1 | 107%
23 | C#Cc1nc(C2=C(C)C(=N\O)/C(=N/O)C2)cs1 | 102%
24 | CCOc1ccc2nc(NC(=O)c3ccc(C(F)(F)F)cc3)sc2c1 | 107%

Row | Structure (SMILES) | growth
25 | CC(O)C(NC(=O)C1CCCN1C(=O)CNC(=O)C1CC(=O)NCC(=O)NC(Cc2c[nH]c3ccccc23)C(=O)NC(Cc2ccc(O)cc2)C(=O)NCC(=O)NC(CO)C(=O)NC(CCC(N)=O)C(=O)NC(Cc2c[nH]c3ccccc23)C(=O)N1)C(=O)NCC(=O)NC(CCC(N)=O)C(=O)NC(CCCNC(=N)N)C(=O)NC(CC(=O)O)C(=O)O (stereo not drawn) | 102%
26 | CC1=C(C)C(=O)C(Nc2ccccc2)=C(Cl)C1=O | 90.3%
27 | CO/N=C1\CCc2c(sc(NC(=O)c3cccc(C(F)(F)F)c3)c2C(N)=O)C1 | 66%
28 | COc1ccc(CNS(=O)(=O)/N=C2\NC(=O)NC2=C(Cl)Cl)cc1 | 54.4%
29 | NS(=O)(=O)c1cccc(Nc2nc(SCC(=O)c3ccc([N+](=O)[O-])cc3)nc3ccccc23)c1 | 88.9%
30 | Cn1ccnc1C(=O)/C=C/c1ccc(NC(=O)Nc2ccccc2)cc1 | 80%
31 | CCOC(=O)c1sc(N)c(C(=O)OCC)c1C | 78.3%
32 | CN(C)S(=O)(=O)c1oc(-c2ccccc2)nc1C#N | 103%
33 | O=C1Nc2cc(Cl)ccc2/C1=C\c1ccc(OCc2ccc(Br)cc2F)cc1 | 8.13% (active)
34 | COc1cc(/C=C/C(=O)c2cc(OC)c(OC)c(OC)c2)ccc1OCc1ccccc1 | 68.9%
35 | NC(=O)c1cc(-c2ccc3ncnc(N4CCc5cc(F)c(Cl)cc54)c3c2)cnc1N | 54.8%
36 | COc1ccc(NC2=C(Cl)C(=O)C(C)=C(C)C2=O)cc1OC | 95.1%
37 | Cn1ccnc1C(=O)/C=C/c1ccc(NC(=O)Nc2ccc(F)cc2)cc1 | 85.6%
38 | O=C(CCN1C(=O)/C(=C/c2ccccc2)SC1=S)N1CCOCC1 | 91.4%
39 | Cc1ccc(CNS(=O)(=O)/N=C2\NC(=O)NC2=C(Cl)Cl)cc1 | 60.2%
40 | N#Cc1c(-c2ccc(Cl)cc2)nc(SCc2ccc(F)cc2)nc1N1CCNCC1 | 86.4%
41 | Clc1ccc(-c2cn3cc(Cc4ccc(Cl)c(Cl)c4)sc3n2)cc1 | 52.3%
42 | COc1ccc(/C=N/NC(=O)c2[nH]c3ccc(Br)cc3c2-c2ccccc2)o1 | 54.1%
43 | O=C(Nc1nc2ccc(O)cc2s1)c1cccc(C(F)(F)F)c1 | 70.1%
